The values below come from PubChem BioAssay (NCATS).

Structures are written as SMILES. Active and inactive are the calls of the source. The call rests on the fitted dose curve; in most records, active means well fitted activation curve with a large enough effect; inconclusive means small, poorly fitted or top-dose-only effect; inactive means flat fitted curve, though single readings scatter.

The test in a line: Cellular Toxicity (caspase-3) SK-N-SH (AID 661).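 Further: 0% = DMSO basal and 100% = 10 µM staurosporine.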 To be noted: SK-N-SH caspase-3 activation, qHTS, DMSO as zero, staurosporine as full; series mostly up to 91.7 µM; caspase-3 activation: at the top concentration. An excerpt:
NIH Chemical Genomics Center [NCGC]
NIH Molecular Libraries Screening Centers Network [MLSCN]
National Institutes of Environmental Health Sciences [NIEHS]
National Toxicology Program [NTP]
We have developed a 1536-well cell-based assay for quantitative high throughput screening (qHTS) against a number of cell lines to determine in vitro caspase 3/7 activity of small molecules. This particular assay uses the SK-N-SH cell line which is derived from human neuroblastoma.
NCGC Assay Protocol Summary:
The Caspase-Glo 3/7 assay (Promega) is a homogeneous method to measure caspase-3 and caspase-7 activities in cultured cells. The quantitation of caspase 3/7 activity is based on the cleavage of a peptide-aminoluciferin substrate. After caspase cleaves the substrate the free aminoluciferin is liberated and serves as the substrate of luciferase, which generates the light. The luminescent signal is proportional to amount of caspase 3/7 activity present.
Using the Caspase-Glo 3/7 assay, the amount of caspase 3/7 activity was measured in the SK-N-SH cell line with complete culture medium following compound treatment for 16 hours. The assay was performed in opaque white 1536-well plates. In the screen, tamoxifen and staurosporine were used as positive controls. Library compounds were measured for their ability to cause the activation of caspase 3/7 in the cell line, as reflected by an increase in luminescence signal, in a concentration-dependent manner. Data were normalized to the controls for basal activity (DMSO only) and 100% stimulation (10 uM staurosporine). AC50 values were determined from concentration-response data modeled with the standard Hill equation.
qHTS protocol for caspase 3/7 assay in SK-N-SH cells
[Step] [Parameter] [Value] [Description]
1. Reagent; 5 uL; 1500 SK-N-SH cells/well
2. Time; 5 hr; 37 °C incubation
4. Controls; 23 nL; Tamoxifen 0.23 uM to 100 uM & staurosporine 1.4 pM to 100 uM
5. Time; 16 hr; 37 °C incubation
6. Reagent; 5 uL; Caspase-Glo 3/7 reagent
7. Time; 1 hr; Room Temperature
8. Detection; Luminescence; Viewlux plate reader
Keywords: caspase 3/7, apoptosis, SK-N-SH cell line, luminescence, NTPHTS, NTPHTS_NCGC, NIEHS, EPA, DSSTox, MLSMR, MLSCN, NIH Roadmap, qHTS, NCGC
For `CCOc1ccc2c(c1)C(C)=CC(C)(C)N2`, the “caspase-3 activation” value is -0.82% (inactive).
With `CC(O)CO` (centres undefined), the compound was called inactive.
In the case of `CCOC(C)=O`, the “caspase-3 activation” value is -0.456% (inactive).
On to `CC1=C(/C=C/C(C)=C/C=C/C(C)=C/CO)C(C)(C)CCC1`, for which the “caspase-3 activation” value is 2.62% (inactive).
The same measure, in the same setting: to `IC(I)I` belongs -0.272% (inactive); to `CC1=C2[C@@H]([C@H](C)CC[C@H]2/C=C(\C)C(=O)O)[C@H](O)C1`, -0.918% (inactive).
As for `Nc1ccn([C@H]2CS[C@@H](CO)O2)c(=O)n1`, the “caspase-3 activation” value is -2.65% (inactive).
In the case of `Cc1ccccc1`, the result was inactive.
On to `O=C(O)CCC(=O)C(=O)O`, for which the “caspase-3 activation” value was -0.735% (inactive).
With `CCCCCCCC/C=C\CCCCCCCC(=O)O`, the “caspase-3 activation” value is -1.47% (inactive).
In the case of `CCCCCCCC(=O)O`, the compound was classed as inactive.
Consider `O=S(=O)(O)O`, for which the outcome was inactive.
On to `CC(C)=O`, for which the “caspase-3 activation” value was 0.987% (inactive).
For `CCCCC/C=C\C/C=C\CCCCCCCC(=O)O`, the “caspase-3 activation” value is 2.11% (inactive).
